The source of these data is PubChem BioAssay AID1626 (SRMLSC, 2009).

Screen size: about 220,000 compounds; about 2,000 (0.91%) were called active. Not shown: some 2% with an inconclusive outcome. Only a sample is shown. Results with a measured potency or affinity are listed apart. Values without a mark were called inactive. No stated cut-off is given here; in the data, inconclusive means inhibition above about 80% without an active follow-up result; inactive means below that; test concentration not stated here.

This test is described as follows: M. tuberculosis H37Rv growth inhibitors, H37Rv strain (AID 1626).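 Further: bacteria incubated seven days before Alamar blue readout; 0% = bacteria only wells and 100% = bacteria with antibiotic wells.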 The note with it: stronger effect = higher value, concentration not given here.
As a reminder, the inhibition is the drop in the measured response relative to a control, in per cent. Regarding `CN(C)CCCCCCCCCCC(=O)/C=N/O`, the inhibition is 7.54%.

As to `CCn1ncc(CN2CCN(Cc3ccc(OC)c(C)c3C)C(CCO)C2)c1C` (stereo unspecified), the inhibition is 3.6%.

Take `N[C@@H](Cc1c[nH]c2ccccc12)c1nnc(SCc2ccccc2)o1`: the inhibition is -10.5%.

`Cc1cc2oc(=O)c3c(c2cc1OCc1nn[nH]n1)CCCC3`: the inhibition is -6.49%.

Turning to `CCOC(=O)COc1ccc2c3c(c(=O)oc2c1C)CCC3`, the inhibition was 76.7%.

In the case of `COCCCn1c(SCC(=O)OC2CCCCC2)nnc1-c1ccco1`, the inhibition was -15.4%.

With `Cc1ccccc1SCc1noc(C(=O)NCC2CCCO2)c1C(=O)O` (stereo unspecified), the inhibition is -6.27%.

For `COc1ccc(-n2c(O)c(C(C)=NCCCn3ccnc3)c(=O)[nH]c2=O)cc1`, the inhibition was -3.9%.

Regarding `O=C(Nc1ccc(NC(=S)NC(=O)c2cccs2)cc1)c1ccco1`, the inhibition was -2.57%.

Regarding `O=C(OCC(=O)N(C1CCCCC1)C1CCCCC1)c1ccco1`, the inhibition was -7.12%.

As for `CCc1[nH]nc2c1C1(CCOC1C)C(C#N)=C(N)O2` (stereo unspecified), the inhibition is -2.61%.

Turning to `Cn1c(=O)[nH]c(=O)c2c1nc([N+](=O)[O-])n2Cc1ccccc1`, the inhibition is 72.1%.

As to `CCCn1c(Sc2nc3c(c(=O)[nH]c(=O)n3C)n2CCC)nc2c1c(=O)[nH]c(=O)n2C`, the inhibition was 3.31%.

As to `CC(C(=O)c1ccccc1)N1C(=O)c2ccccc2C1=O` (stereo unspecified), the inhibition was -3.22%.

For the compound `N#Cc1cccnc1N1CCC(C(N)=O)CC1`, the inhibition is -8.98%.

Consider `O=C(N/N=C/c1ccc2c(c1)OCO2)C(=O)Nc1ccc2ccccc2c1`, for which the inhibition was 1.96%.

As to `O=c1c2ccccc2nc(-c2ccc(Cl)cc2Cl)n1O`, the inhibition was 1.38%.

On to `CSc1ccccc1NC(=O)c1ccc(C)o1`, for which the inhibition is -1.2%.

In the case of `CN(C)CCCN1c2ccccc2Sc2ccccc21`, the inhibition was -4.11%.

Turning to `COc1ccc2c(c1)Sc1ccccc1N2CCN(C)C`, the inhibition was 2.43%.

As to `O=c1[nH]c2cccnc2c2ccsc12`, the inhibition is -1.93%.

For `Cc1ccc(/C=N/N2CCN(c3ccncc3S(=O)(=O)N3CCCCC3)CC2)cc1`, the inhibition is 7.81%.

As to `O=C1CCCc2sc3c(c2N1)CCCCC3`, the inhibition is -8.7%.

As to `Cc1cc2c(s1)CCCCC(=O)N2`, the inhibition is -2.34%.

`Cc1cc(C(=O)NC(Cc2ccccc2)C(=O)O)c(C)o1` (stereo unspecified): the inhibition was 1.76%.

As to `O=C(CNC(=S)N(CCCN1CCOCC1)Cc1cccs1)NCCN1CCOCC1`, the inhibition is 5.22%.

In the case of `NC(=O)CN1C(=O)C2C3c4ccccc4C(c4ccccc43)C2C1=O` (stereo unspecified), the inhibition was 2.42%.

`CCNc1nc(NCC)nc(N/N=C/c2cc(OC)c(OC)c(OC)c2)n1`: the inhibition is -2.94%.

As to `Cc1[nH]n(-c2ccccc2)c(=O)c1-c1ccccc1`, the inhibition was -7.21%.

As to `Cc1cc(-c2c(C)[nH]n(-c3ccc(Cl)cc3)c2=O)n[nH]1`, the inhibition was 65.3%.

On to `CCOC(=O)C1=C(O)/C(=C/c2ccc(OCC(=O)O)c(OC)c2)SC1=Nc1ccc(OC)cc1`, for which the inhibition is 17.4%.

With `CCOc1ccc(Nc2nc(N3CCCC3)nc(N3CCN(c4ccc(OC)cc4)CC3)n2)cc1`, the inhibition was -4.38%.

Turning to `CCNc1nc(N2CCCC2)nc(N2CCCC2)n1`, the inhibition is 1.64%.

In the case of `COc1ccc(N2CCN(c3nc(Nc4ccc(C)c(F)c4)nc(N4CCCC4)n3)CC2)cc1`, the inhibition was 1.07%.

Consider `CC(C)(C)Nc1nc(N2CCCC2)nc(N2CCCC2)n1`, for which the inhibition is 14.2%.

Turning to `O=C(NC(=S)NCCSc1ccccc1)c1cccnc1`, the inhibition was 4.56%.

Regarding `COc1ccc(S(=O)(=O)NC2CCCCC2)cc1-n1cnnn1`, the inhibition was -10.3%.

As for `Fc1cccc(Cl)c1/C=N/Nc1ccccn1`, the inhibition was 3.42%.

In the case of `O=c1[nH]c(=O)n(Cc2ccccc2Cl)c(O)c1C=Nc1ccc(F)cc1`, the inhibition is 3.81%.

On to `COc1ccc(Cn2c(O)c(/C=N/NC(=O)c3ccccc3)c(=O)[nH]c2=O)cc1`, for which the inhibition is -2.76%.

Consider `Cn1c(O)c(/C=C2/C=CC=N2)c(=O)[nH]c1=O`, for which the inhibition is 1.64%.

With `C=CCn1c(O)c(/C=C2/C=CC=N2)c(=O)[nH]c1=O`, the inhibition was 49%.

Consider `O=C(NC1CCCCC1)N1CCCc2ccccc21`, for which the inhibition is -7.82%.

Take `Cc1ccc(CC2C(=O)N(CC(=O)O)C(=O)C2C)cc1` (stereo unspecified): the inhibition was -14.9%.

On to `CCCCNC(=O)Nc1ccccn1`, for which the inhibition was -6.21%.

`O=C(Nc1ccccn1)C(=O)Nc1ccccn1`: the inhibition was -5%.

As to `CC(O)Cc1cn([C@@H](CCCCNC(=O)OC(C)(C)C)C(=O)N2CCN(C(=O)OC(C)(C)C)CC2)nn1` (stereo partly specified), the inhibition is -10.7%.

For the compound `CO/C=C/C#CC1(O)CCN(C)CC1`, the inhibition was -1.81%.

For the compound `O=C(NCC1CCCO1)c1cc(C(=O)c2ccc(Cl)cc2Cl)c[nH]1` (stereo unspecified), the inhibition is 2.36%.

Regarding `COCCCNC(=S)Nc1ccc(C)cc1`, the inhibition was -3.56%.

On to `COc1cc(OC)c2c(C)cc(=O)oc2c1C(CCN1CCOCC1)c1ccc(N(C)C)cc1` (stereo unspecified), for which the inhibition was -12.1%.

On to `COc1cc(OC)c2ccc(=O)oc2c1C(CCN1CCCC1)c1ccc(N(C)C)cc1` (stereo unspecified), for which the inhibition was -8.24%.

Consider `COc1ccc(C(CCN2CCOCC2)c2c(OC)cc(OC)c3c(C)cc(=O)oc23)cc1` (stereo unspecified), for which the inhibition is -3.23%.

Consider `COc1ccc(C(CCN2CCCC(C)C2)c2c(OC)cc(OC)c3c(C)cc(=O)oc23)cc1` (stereo unspecified), for which the inhibition is 1.05%.

Turning to `CCCCCc1cc(=O)oc2c(C(CCN3CCN(c4ccccc4)CC3)c3ccc4c(c3)OCO4)c(OC)cc(OC)c12` (stereo unspecified), the inhibition was 22.5%.

As to `COc1cc(OC)c2ccc(=O)oc2c1C(CCN1CCCC(C)C1)c1ccc(N(C)C)cc1` (stereo unspecified), the inhibition was -10.1%.

As for `COc1ccc(C(CCN2CCCC(C)C2)c2c(OC)cc(OC)c3c2OC(=O)CC3c2cc(OC)c(OC)c(OC)c2)cc1` (stereo unspecified), the inhibition is -7.36%.

Regarding `CCCCCc1cc(=O)oc2c(C(CCN3CCN(c4ccccc4)CC3)c3ccc(N(C)C)cc3)c(OC)cc(OC)c12` (stereo unspecified), the inhibition was 12.8%.

With `N/C(=N/OC(=O)c1ccccc1F)c1nonc1N`, the inhibition was 1.17%.

For `S=C(NCC1CCCO1)N1CCN(Cc2ccccc2Cl)CC1` (stereo unspecified), the inhibition is -6.51%.

Turning to `CCOC(=O)c1cnn(CCOC(=O)c2ccccc2F)c1NC(=O)c1ccccc1F`, the inhibition is -4.26%.
